According to ChEMBL document CHEMBL3988442, “University of Dundee, Small-Polar-MMV Screening Library” (2021):
The whole screen tested about 38,000 compounds, of which about 1,200 (3.2%) showed an effect of 50% or more. The median lay at about -58%. This excerpt belongs to a sample that is enriched for strong results.

test system: Plasmodium falciparum; assay: Calibr Malaria Delayed Death Assay SOP; format: functional, organism-based; design: scale not given: in the data most compounds retested in dose-response had high values; settings: concentration 4.99e-06 (unit not given; other assays of the set use mol/L)

Compound	Percent Effect
CC(=O)N1CCc2nc(N(C)C)nc(NCCc3ccccc3)c2CC1	-47.75%
CCCNC(=O)CNc1ccccc1OCCC(=O)OC	-87.74%
CC(O)CN1CCC(CNCc2cccc(C(F)(F)F)c2)CC1 (stereo not given)	82.43%
CC(NCC1(N(C)C)CCOCC1)c1ccc(S(C)(=O)=O)cc1 (stereo not given)	-124.5%
CC(C)Nc1nc(N2CCCC2)nc2c1CN(C)CC2	48.45%
CO[C@@H]1CCN(Cc2cccs2)[C@@H]2CN(Cc3ccncc3)C[C@@H]21.O=C(O)C(F)(F)F.O=C(O)C(F)(F)F.O=C(O)C(F)(F)F	52.08%
COc1cccc(CNc2cc(C)nc(-c3ccncc3)n2)c1O	-16.17%
Cc1cnccc1CN1CC[C@@](C)(O)[C@H](Oc2cccc(F)c2)C1	38.73%
O=C(NS(=O)(=O)c1ccc(Cl)cc1F)c1cccc2c1OCCO2	-91.83%
CN(Cc1nccn1CC(F)(F)F)C(=O)c1ccc(F)cc1F	-38.32%
Brc1ccc(CN2CCC(NCc3ncc[nH]3)CC2)cc1	82.48%
Cc1nc2c(c(NCC(O)c3ccccc3Cl)n1)CCNCC2 (stereo not given)	26.14%
CS(=O)(=O)NCc1cnc2n1CCN(Cc1ccco1)CC2.O=C(O)C(F)(F)F	-61.12%
COc1ccc(CN2C[C@@H](CN(C)C)[C@@H](CO)C2)cc1OC	-68.69%
CNC(=O)Cc1noc(Cc2cccc(Cl)c2)n1	-69.96%
CNCc1cc(F)ccc1Oc1ccc(F)cc1	15.63%
Cc1ccc(S(=O)(=O)N2CCCCC(N3CCN(C)CC3)C2)cc1F (stereo not given)	37.26%
Cc1cnn(CCNCc2c(C)nn(Cc3ccccc3)c2C)c1	31.58%
O=C(N1CCSCC1)C1(O)Cc2ccccc2C1	-49.25%
Cc1ncnc2c1CCN(CC(=O)N(C)C)CC2.O=C(O)C(F)(F)F	-30.27%

Compound	Percent Effect
FC(F)(F)c1cccc(C2(CNCc3ccncc3)CCOCC2)c1	48.98%
O=C(O)C(F)(F)F.O=C(O)C(F)(F)F.O=C1CO[C@@H]2CN(Cc3cccs3)C[C@H]2N1Cc1cccnc1	-34.75%
Cc1noc(Cl)c1CCC(=O)N1CCc2sccc2C1	53%
Cc1ncsc1CN1C[C@@H]2CCCO[C@@H]2[C@H](Nc2ccccn2)C1.O=C(O)C(F)(F)F.O=C(O)C(F)(F)F	-27.39%
Cc1cc(CN2CCC(C3CCN(CCc4ccccc4)C3)CC2)[nH]n1 (stereo not given)	35.64%
Cc1cc(CNC(=O)NCc2ccccc2N2CCOCC2)no1	-32.16%
CCN1Cc2cc(F)ccc2N(C(=O)C2CCC2)CCC1=O	-44.87%
O=C(NC[C@H]1OC[C@@H](N(CC2CC2)CC2CC2)[C@@H]1O)Nc1ccccc1	64.49%
CO[C@@H]1CCN(Cc2ccoc2)[C@H]1Cc1ccccc1.O=C(O)C(F)(F)F	59.96%
CN1CCN(c2nccc(-c3cncnc3C3CCCCC3)n2)CC1	60.54%
NC(=O)NCC1CCCCN1C(=O)c1cc(F)cc(F)c1 (stereo not given)	-156.9%
CSCc1cc(F)ccc1CNCc1cccc(O)c1	72.86%
CN(CCc1ccncc1)Cc1nccn1Cc1ccccc1	39.55%
CC(=O)Nc1ccc(CNc2cccc(CS(C)(=O)=O)c2)cc1	-47.89%
CCC[C@H]1CN(S(=O)(=O)c2ccccc2)C[C@@H]1N	16.03%
CN1CCN(C(=O)N2CCCC(c3nccn3CC3CCC3)C2)CC1 (stereo not given)	-95.73%
Cc1ccc(C(CNCc2cccn2C)N2CCOCC2)s1 (stereo not given)	-42.34%
COc1cc(CNC(C)c2ccc(F)c(F)c2)cc2c1OCCO2.O=C(O)C(=O)O (stereo not given)	-10.9%
CN(Cc1ccsc1)c1nc(-c2ccccn2)nc2c1CCNCC2	79.12%
Cn1cc(CN2CCCC(CCc3ccccc3C(F)(F)F)C2)cn1 (stereo not given)	87.33%

Compound	Percent Effect
O=c1[nH]cnc2[nH]c(N3CCCCC3)nc12	-26.61%
CC(C)CC(NCc1cscn1)c1ccccn1 (stereo not given)	28.89%
CCN1CCC2(CC1)CC(NC(=O)c1c[nH]cn1)c1ccccc1O2 (stereo not given)	-75.27%
O=C(CCC(=O)NCc1cccc(Br)c1)NCCN1CCCC1	-111.7%
Cc1nc2c(c(N3CCC(CCn4cccn4)CC3)n1)CCNCC2	39.53%
CCN(C)C(=O)Nc1cc(F)c(OC)cc1F	-13.37%
N#CC1COCCN1C(=O)c1ccc2cc[nH]c2c1 (stereo not given)	-76.07%
CCc1nc(CN2CCCN(C(=O)c3ccco3)CC2)cs1	-4.304%
CCCc1nnc(N2CCN(c3ccccc3F)CC2)o1	-72.7%
O=C(NC[C@@H]1CCCO1)c1cccnc1N1CCCC1c1ccccn1 (stereo not given in full)	-159.2%
O=C(Cc1noc(C(=O)NCC2CC2)n1)Nc1cccc(C(F)(F)F)c1	7.243%
CN1CCCC(CNS(=O)(=O)N2CCc3ccccc3C2)C1 (stereo not given)	77.6%
COC(=O)C(C)(C)NC(=O)c1cnc(Cc2ccc(F)cc2)s1	74.7%
CN(C)C(=O)c1nn(C)c2c1CN(Cc1ccoc1)C2	-66.64%
CCC(=O)N(C)C1CCN(Cc2ncc(C)c(OC)c2C)CC1	-107.4%
CC(C)Oc1ccc(C(=O)N2CCCC2c2cnn(C)c2)cn1 (stereo not given)	-40.89%
CC1CN(C(=O)NCCNc2cnccn2)CCO1 (stereo not given)	-97.79%
Cc1csc(NC(=O)C2CCN(Cc3cccc4c3OCCO4)CC2)n1	-33.92%
Cc1[nH]ncc1C(=O)NCC(CO)Cc1ccc(Cl)cc1 (stereo not given)	-37.01%
CNS(=O)(=O)CC(=O)N(Cc1c(F)cccc1Cl)C1CC1	-68.94%
